M1 antag: human CHRM1 antagonism; P11229; CHO-K1 hM1, Fluo-8 calcium fluorescence, ACh EC80 antagonist; inhibition, % at 3 µM; 360,000 tested, 1.3% active; AID 588852;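 active = percent inhibition above its own plate's cutoff, namely the mean of that plate's compound wells plus 3 SD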;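 also: peak over basal fluorescence ratio during 140 s after agonist addition; 0% = ACh EC80 plus DMSO and 100% = DMSO alone without agonist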
Target sequence (P11229 whole entry, looked up): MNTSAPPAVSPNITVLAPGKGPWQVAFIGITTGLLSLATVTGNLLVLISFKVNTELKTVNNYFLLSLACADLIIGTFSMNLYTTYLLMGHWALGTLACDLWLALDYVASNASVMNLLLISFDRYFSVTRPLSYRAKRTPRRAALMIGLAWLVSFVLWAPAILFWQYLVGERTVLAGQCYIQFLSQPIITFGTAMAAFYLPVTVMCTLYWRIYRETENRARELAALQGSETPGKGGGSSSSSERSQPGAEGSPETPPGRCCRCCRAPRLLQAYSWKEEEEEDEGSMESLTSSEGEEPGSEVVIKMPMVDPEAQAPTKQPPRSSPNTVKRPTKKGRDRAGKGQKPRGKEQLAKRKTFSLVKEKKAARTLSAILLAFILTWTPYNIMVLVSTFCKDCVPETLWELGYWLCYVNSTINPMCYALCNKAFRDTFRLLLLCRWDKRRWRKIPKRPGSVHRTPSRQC
CHO-K1 Ca antag: nonselective inhibitor or artifact in parental CHO-K1 cells; ATP-induced calcium, Fluo-8 fluorescence; 360,000 tested, 0.6% active; inhibition, % at 3 µM;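 active = inhibition above a per-plate cutoff, the plate's mean sample inhibition plus 3 SD, cut at about 24% in these data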;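 also: 0% = DMSO plus EC80 ATP and 100% = DMSO alone without ATP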
M1 ag: activates human CHRM1 receptor | P11229 | CHO-K1 hM1, Fluo-8 calcium fluorescence, agonist mode; 0% DMSO, 100% acetylcholine EC100 | 360,000 tested, 0.33% active | activation, % at 3 µM;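 active = activation above the run's mean compound activation plus 3 SD, cut at about 16% in these data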;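 also: peak over basal fluorescence ratio within a 140 s kinetic read after compound addition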
CHO-K1 Ca ag: M1 agonist counterscreen hit in parental CHO-K1 cells; Fluo-8 calcium fluorescence; scaled to maximal ATP response, vehicle zero; activation, % at 3 µM; 360,000 tested, 0.48% active; AID 602248; in the data active = activation above about 15%;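 also: untransfected CHO-K1 host cells lacking M1 receptor as counterscreen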
CHO-K1 Ca PAM: nonselective activator or artifact in parental CHO-K1 calcium assay; ATP EC20, Fluo-8 calcium fluorescence; 0% at ATP EC20, 100% at ATP max; AID 602247; 360,000 tested, 0.02% active; activation, % at 3 µM;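 active = activation above the run cutoff, the mean activation of all test compounds plus 3 SD, cut at about 40% in these data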;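 also: peak over basal fluorescence ratio in a 140 s read after ATP addition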
M1 PAM: potentiates human M1 receptor response to acetylcholine; P11229; CHO-K1 hM1, Fluo-8 calcium fluorescence, ACh EC20; 0% = ACh EC20, 100% = maximal ACh; activation, % at 3 µM; 360,000 tested, 0.088% active; AID 588819; in the data active = activation above about 19%, passing the limit was not always enough
* = called active by the depositor. Sampled rows, rich in hits. Any-hit rate of the full collection: about 2.3%.

SMILES	M1 antag	CHO-K1 Ca antag	M1 ag	CHO-K1 Ca ag	CHO-K1 Ca PAM	M1 PAM
COC(=O)CN(c1cc([N+](=O)[O-])ccc1OC)S(C)(=O)=O	-10	8	-8	17*	9	9
Cc1cc(C(=O)CCl)c(C)n1CCc1ccc(Cl)cc1	33*	-3	-3	1	9	-11
CC(=O)c1ccc(OCCCN2CCCCC2)cc1	14	-9	-7	0	10	-20
CN(C)c1nc(Cl)nc2c1nc(Cl)n2C1CCCCO1 (stereo not given)	-9	0	-5	0	18	7
O=C(c1ccc2[nH]c(=O)c(=O)[nH]c2c1)N1CCc2ccccc2C1	2	-7	-1	1	-7	1
CC(C)c1c(C(=O)N/N=C/c2ccsc2)nnn1-c1nonc1N	17	6	28*	22*	14	-7
CC(=O)Nc1ccc(N2C(=O)c3cccc4c(O)ccc(c34)C2=O)cc1	39*	21	98*	41*	-23	-32
OC(CC#CCN1CCCC1)(c1ccccc1)c1ccccc1	100*	-1	-6	1	13	-25
COC(=O)[C@]1(Cc2ccccc2)N[C@H](CN(C)C(=O)c2ccc(F)cc2)[C@@H]2C(=O)N(C)C(=O)[C@@H]21	-23	-14	4	1	6	27*
O=C(NCc1ccc(F)cc1)Nc1cccc(Cl)c1	13	31*	-4	5	-15	-16
COc1cc(N2C(=O)c3ccccc3C2=O)c(Cl)cc1C(=O)OCC(=O)NCc1ccco1	-29	28*	-5	0	-9	-6
O=[N+]([O-])c1ccc(/C=C/C2=NN(c3ccccc3)C(c3ccco3)C2)cc1 (stereo not given)	25*	33*	19*	20*	-14	-13
CCCCN(C)CCCNC(=O)c1cccc(N2CCCC2=O)c1	6	12	-6	0	0	0
COCCNC(=S)Nc1ccc(N2CCOCC2)c(S(=O)(=O)Nc2ccccc2OC)c1	0	-7	-1	4	15	5
CCNC(=O)C1CCCN(C(=O)c2ccccc2)CC1 (stereo not given)	3	13	-4	0	-9	-2
CCOc1ccc(NS(=O)(=O)c2cc3c(cc2C)N(C)CCO3)cc1	24	13	-1	7	14	-16
COc1ccc(-n2c(C)cc(C(=O)COC(=O)c3ccc(O)cc3O)c2C)cc1	30	-3	-1	6	-6	-10
O=Cc1cc([N+](=O)[O-])ccc1N1CCN(Cc2ccc3c(c2)OCO3)CC1	35*	-10	-6	10	-7	-30
COc1ccc(S(=O)(=O)NCCc2ccccc2)cc1	29*	-1	0	0	0	-9
O=C(Nc1ncc(S(=O)(=O)c2ccc([N+](=O)[O-])cc2)s1)c1ccccc1F	32*	-7	30*	3	13	-17
COCCN(C(=O)CSc1nc2ccccc2c(=O)n1CC(C)C)c1c(N)n(Cc2ccccc2)c(=O)[nH]c1=O	-9	1	-10	20*	16	15
COc1ccc(S(=O)(=O)N2CCN(C(=O)C3COc4ccccc4O3)CC2)cc1 (stereo not given)	89*	-23	-6	6	12	-28
CC(NC(=O)Cc1ccsc1)c1ccc(Cl)cc1Cl (stereo not given)	-7	-15	1	4	12	9
CCCC1C2CN(C(C)C)CC=C2C(C#N)=C(N)C1(C#N)C#N (stereo not given)	38*	5	-1	4	6	-20
O=C1CCCC2=C1C(c1ccccc1)CC(=O)N2c1ccc(F)cc1F (stereo not given)	-3	-13	-5	1	11	7
SMILES	M1 antag	CHO-K1 Ca antag	M1 ag	CHO-K1 Ca ag	CHO-K1 Ca PAM	M1 PAM
COCCCNC(=O)N1c2ccccc2Sc2ccccc21	-21	-6	-7	1	15	19
CC1(C(=O)NS(=O)(=O)c2ccccc2C(F)(F)F)CCN1C(=O)C1CCCCC1 (stereo not given)	-18	-7	1	0	15	12
Cc1ccc(OCCCCn2ccnc2)c([N+](=O)[O-])c1	2	1	-12	2	6	-4
COc1ccc(NC2=NCC(Cc3ccc(Br)cc3)S2)cc1 (stereo not given)	79*	-4	-10	9	23	-26
COc1ccc(N2CCN(S(=O)(=O)c3cccc4nsnc34)CC2)cc1	-6	-10	-1	1	0	8
CS(=O)(=O)c1ccc(-c2csc(C(O)(c3ccccc3)C(F)(F)F)n2)cc1 (stereo not given)	-11	-9	-1	4	3	-3
COCCNC(=O)C(c1ccc(C)o1)N(Cc1ccc(OC)cc1)C(=O)Cn1nnc2ccccc21 (stereo not given)	-29	9	23*	9	10	0
Cc1c(CCOC(=O)c2ccc(Cl)cc2Cl)sc[n+]1CC(=O)c1ccccc1	95*	-7	-3	2	-6	-29
CSc1ccccc1OCc1cc(C(=O)N(C)Cc2ccncn2)no1	-1	-14	-4	0	4	-1
NC(=O)c1cccnc1Oc1ccccc1	-13	4	-2	0	-15	18
CC(=O)c1ccc(NC(=O)COC(=O)CCc2ccc(S(=O)(=O)N3CCOCC3)cc2)cc1	-22	-8	1	3	-6	-2
COc1cccc2cc(C(=O)C3=C(O)C(=O)N(CCN4CCOCC4)C3c3cccc(Cl)c3)oc12 (stereo not given)	-11	27*	5	-1	8	18
Cc1ccc(NC(=O)CSC2=C(C#N)C(c3ccco3)CC(=O)N2)cc1 (stereo not given)	-2	19	1	1	2	7
O=C(Nc1cc(Cl)cc(Cl)c1)N1CCCC1	10	0	0	5	7	0
CN(C)S(=O)(=O)c1ccc(-c2csc(N/N=C/c3ccco3)n2)cc1	51*	13	6	15	-21	-16
COc1ccc(C(=O)c2cn[nH]c2-c2cc(C)ccc2O)cc1	4	-8	-2	6	-15	-3
COc1ccc(C(=O)NNC(=O)c2ccc(C(C)(C)C)cc2)cc1	-2	10	-8	4	7	6
CCN=C1SC(C(=O)Nc2ccc(Cl)c(Cl)c2)CC(=O)N1CC (stereo not given)	7	5	-1	4	13	-5
Brc1cccc(OCCCCN2CCCCC2)c1	78*	-7	-10	1	20	-26
CCN1CCN(CCNC(=O)c2ccc(/C=C3/Sc4ccccc4N(Cc4cccc(Cl)c4)C3=O)cc2)CC1	57*	-2	1	6	1	-22
COC(=O)C(CCSC)NC(=O)c1cc2c(n(-c3ccc(C)cc3)c1=O)CCCC2=O (stereo not given)	-8	-1	-8	1	12	9

Screens (PubChem)
